High-throughput results from PubChem BioAssay.
This excerpt belongs to a sample that is enriched for hits.
ClpP mod – qHTS Assay for Activators of ClpP. ATP-dependent Clp protease proteolytic subunit (Bacillus subtilis (strain 168)), P80244. purified B. subtilis ClpP, FRET peptide cleavage, 20 min. Potency, µM (doses to about 57.5 µM), inactives show at the highest dose activity change, negative = active. 340,000 tested, 1.9% active. AID 651965, 2013; active means well fitted falling curve with a large enough effect; inconclusive means small, poorly fitted or top-dose-only effect; inactive means no such curve, though single readings can be large or run the other way; further: the source files actives as falling curves though it sought activators and does not explain the sign; nearly all actives have a fitted effect of over 65% in size
Target sequence (P80244 whole entry, looked up): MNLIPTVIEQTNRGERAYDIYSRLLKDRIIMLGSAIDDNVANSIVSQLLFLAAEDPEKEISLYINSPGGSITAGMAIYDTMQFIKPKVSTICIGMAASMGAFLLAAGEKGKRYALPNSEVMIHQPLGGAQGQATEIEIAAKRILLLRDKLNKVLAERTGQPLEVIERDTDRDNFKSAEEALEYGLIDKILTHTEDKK
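ClpP 10 microg/mL final, pH 8 Tris/KCl buffer with BSA, glycerol, Tween-20; compound pinned in; FRET-FV substrate; RT 20 min; Ex320/Em430; ΔFRET vs ADEP 5.8 microM, DMSO, no enzyme.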
Eya2 phos inh – Eya2 (human) phosphatase inhibition | O00167 | recombinant Eya2, OMFP fluorescence dephosphorylation (OMFP is methylfluorescein phosphate) | Potency, µM (doses to about 76.9 µM), inactives show at the top dose activity, negative = inhibition, usual class: inhibitors | 330,000 tested, 0.006% active; further: on the % scale 0 is the no-effect control and ±100 the full control effect
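Eya2 (0.2 uM) preincubated 10 min at ambient with compound, then OMFP substrate added at 50 uM; 10 min reaction in 50 mM HEPES pH 7.5, 50 mM NaCl, 5 uM MgCl2, 0.05% BSA, 1 mM DTT. Fluorescence read at Ex 485/Em 525 nm.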
USP2a block – USP2a (human) protease inhibition. Potency, µM (series often up to 38.3 µM), for inactives: top-dose activity change, negative = inhibition, actives largely listed as inhibitors. 330,000 tested, 0.01% active. AID 463254. O75604. USP2 core, Ub-CHOP2 coupled fluorogenic reporter, 485/531;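 further: plate controls were DMSO wells for no effect and full inhibition by NEM control for full effect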
Target sequence (O75604 whole entry, looked up): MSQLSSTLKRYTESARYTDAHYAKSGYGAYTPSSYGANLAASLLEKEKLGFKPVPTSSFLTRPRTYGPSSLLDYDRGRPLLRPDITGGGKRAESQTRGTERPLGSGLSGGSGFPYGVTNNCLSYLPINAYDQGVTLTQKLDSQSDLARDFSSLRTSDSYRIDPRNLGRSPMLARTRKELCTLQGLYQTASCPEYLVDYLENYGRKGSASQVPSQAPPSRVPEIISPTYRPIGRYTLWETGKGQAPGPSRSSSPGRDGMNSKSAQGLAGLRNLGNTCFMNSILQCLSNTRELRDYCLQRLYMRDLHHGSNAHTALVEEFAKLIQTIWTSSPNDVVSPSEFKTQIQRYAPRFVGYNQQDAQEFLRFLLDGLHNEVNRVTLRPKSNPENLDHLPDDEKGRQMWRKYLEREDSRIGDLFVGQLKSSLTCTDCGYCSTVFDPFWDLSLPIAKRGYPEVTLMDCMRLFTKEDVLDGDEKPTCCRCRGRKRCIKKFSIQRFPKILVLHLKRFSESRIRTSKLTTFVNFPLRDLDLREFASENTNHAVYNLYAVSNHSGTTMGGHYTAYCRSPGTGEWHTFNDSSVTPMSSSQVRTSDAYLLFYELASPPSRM
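USP2 core (10nM final) preincubated 30min RT with compound in 20mM Tris-HCl pH 8.0, 2mM CaCl2, 2mM beta-mercaptoethanol, 0.05% CHAPS; 25nM Ub-CHOP2 plus 25nM reporter substrate added, fluorescence (Ex485/Em531) read after 60min.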
Mm-Cpn inhibitor – blocks the Methanococcus maripaludis chaperonin Mm-Cpn; AID 504842; 330,000 tested, 0.031% active; purified Mm-Cpn ATPase, ADP Transcreener TR-FRET; Potency, µM (top dose mostly 76.9 µM), inactives show at the highest dose activity, negative = inhibition, hits mostly inhibitors; further: on the % scale 0 is the no-effect control and ±100 the full control effect; nearly all actives have a fitted effect of over 80% in size
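TR-FRET (320 nm excitation; 590 and 665 nm emission) reports ADP made from 10 uM ATP by 25 nM enzyme; compounds were preincubated 10 min, reaction run 30 min, both at 37°C.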
p53 reactivation – restores transcriptional activity of mutant p53; 320,000 tested, 0.063% active; Potency, µM (titrated, usually from 92.2 µM), for the others: at the top dose activity change, positive = activation, most hits filed as activators; H1299 p53-A138V BP100-luciferase reporter, luminescence, 24 h; further: % of control where 0% means no effect; nearly all actives have a fitted effect of over 45% in size
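H1299 (p53-null), stable ts p53-A138V + BP100-Luc; 1000 cells/well, Opti-MEM/10% FBS; cpd 4 pt, 1:5; 24 h, 37 deg C, 5% CO2; detection reagent 10 min RT; luminescence.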
a7 integrin act – activates integrin-mediated alleviation for muscular dystrophy | 350,000 tested, 0.064% active | AID 624291 | alpha7betagal myoblasts, beta-gal FDG fluorescence, 48 h | Potency, µM (titrated, usually from 38.3 µM), for inactives: at the highest dose activation, most hits filed as activators;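 further: 100% = response of the positive control SU9516; nearly all actives have a fitted effect of over 60% in size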
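Alpha7betagal+/- myoblasts (passage 13) were plated 16-24 hr, then exposed to compounds (1:260 dilution of DMSO stock) for 48 hours at 37C. After MPER lysis, β-galactosidase reporter activity was read as FDG fluorescence (ex 480/em 540) after 30 minutes.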
* hit, by the source's call; ? = inconclusive; nt = not tested or not shown; [ ] = dose if it differs, or a comment. Unless noted, the call rests on the fitted dose curve; in most records, active means well fitted curve in the direction sought with a large enough effect; inconclusive means small, poorly fitted or top-dose-only effect, or another doubt; inactive means no such curve, though single readings can be large; an effect the other way counts as inactive or inconclusive. Potency means the concentration at half of the fitted maximal effect.

SMILES	ClpP mod	Eya2 phos inh	USP2a block	Mm-Cpn inhibitor	p53 reactivation	a7 integrin act
Cc1ccccc1CNC(=O)c1ccc(CSc2nc3cccnc3n2Cc2ccccc2)cc1	5%	nt	nt	nt	nt	nt
O=C(c1ccccc1)C(c1ccccc1)[n+]1csc2ccccc21 (centres undefined)	-1%	nt	nt	nt	nt	nt
CCN(CC)c1ccc(-c2nnc(SCC(=O)NCc3ccco3)n2C)cc1	-1%	nt	nt	nt	nt	nt
CCC(=O)NCCNc1nc2cc(C)c(C)cc2cc1C#N	13µM*	-7%	-11%	1%	-5%	-2%
O=C(CSc1nnc(SCc2cccc3ccccc23)s1)Nc1ccc(C(=O)O)cc1	nt	-4%	-2%	1%	3%	3%
CCOC(=O)N1CCN(S(=O)(=O)c2ccc(C(=O)Nc3ccc4c(c3)C(=O)NC4=O)cc2)CC1	20µM*	6%	0%	-22%	-3%	0%
O=c1nc2ccccc2c2n1CC(CN1CCN(Cc3ccccc3)CC1)N2 (centres undefined)	16µM*	26%	3%	-7%	-21%	-16%
CCC(=O)N(Cc1ccc(C)cc1)Cc1cc2cc3c(cc2[nH]c1=O)OCO3	32µM*	5%	-1%	1%	-2%	9%[7.66 µM]
CC(C)[C@H]1COCCS(=O)(=O)N1Cc1cccc([N+](=O)[O-])c1	1%	nt	nt	nt	nt	nt
CC(=O)Nc1ccc(-c2cc(-c3ccc(NC(C)=O)cc3)nc(-c3ccc(NC(C)=O)cc3)n2)cc1	5.6µM*	-4%	1%	-13%	-7%	18%
O=C(Nc1nnc(-c2ccncc2)o1)c1ccc2ccccc2c1	-4%	-1%	-3%	2%	18%	-10%
CC1CCC(N2CC(=O)N(C3CCCCC3)C(c3ccc(Cl)cc3)C2=O)CC1 (centres undefined)	1%	nt	nt	nt	nt	nt
C=CCOc1ccc2c(OC)c3ccoc3nc2c1OC	22µM*	-15%	4%	-3%	?	-5%
Cc1ccc(-n2nc(C(=O)N3CCC(C)CC3)c(=O)n(C)c2=O)cc1	-2%	nt	nt	nt	nt	nt
COc1ccc(NC(=O)COC(=O)Cn2nnc3ccccc32)cc1	-4%	-23%	1%	-2%	-3%	7%
O=C(O)C#CC(=O)O	1%	nt	nt	nt	nt	nt
COc1ccc(C(=O)Nn2cnc3scc(-c4cccs4)c3c2=O)c(O)c1	32µM*	7%	4%	1%	?	24%
COc1ccc(NC(=O)c2ccccc2NC(=O)C2CCCCC2C(=O)O)cc1 (centres undefined)	-4%	nt	nt	nt	nt	-5%
O=c1nc2n(Cc3ccccc3)c3ccccc3cc-2c(=O)[nH]1	nt	-4%	1%	-2%	-10%	nt
N#Cc1cc([N+](=O)[O-])c2sc(C(N)=O)[n+]([O-])c2c1	nt	-4%	nt	nt	nt	nt
COc1ccc(C2C(C#N)=C(N)Oc3cc(N)ccc32)cc1 (centres undefined)	0%	12%	1%	-1%	-2%	0%
CCOc1ccc(-c2nnc(NC(=O)COc3ccccc3F)o2)cc1	-17%	nt	nt	nt	nt	15%
CCCOC(=O)CSc1nnc(-c2ccccc2)o1	0%	nt	nt	nt	nt	nt
COc1ccccc1CNC(=O)c1cccn1-c1nnc(N2CCCC2)s1	-3%	nt	nt	nt	nt	nt
COc1ccc2[nH]c(=O)c(CN(C(=O)NC3CCCCC3)C3CCCCC3)cc2c1	?	7%	2%	1%	-3%	0%
SMILES	ClpP mod	Eya2 phos inh	USP2a block	Mm-Cpn inhibitor	p53 reactivation	a7 integrin act
Cc1ccnc(NS(=O)(=O)c2ccc(Oc3ccccc3)cc2)c1	28µM*	-20%	2%	-5%	-3%	-16%
Cc1occc1C(=O)NC(C)C12CC3CC(CC(C3)C1)C2 (centres undefined)	nt	-5%	0%	-3%	-1%	-35%
COc1cccc(-c2nc(SCC(=O)NC3CCCC3)c(-c3ccc(F)cc3)[nH]2)c1	35µM*	nt	nt	nt	nt	nt
CN(C)c1ccc(-c2nn3c(-c4ccccc4Cl)nnc3s2)cc1	16µM*	13%	2%	1%	0%	-25%
O=C(Nc1ncc(Cc2ccccc2)s1)C1CCN(C(=O)c2ccco2)CC1	0%	nt	nt	nt	nt	nt
CCOC(=O)C1CCN(c2nc(-c3ccccc3)nc3c2oc2ccccc23)CC1	32µM*	1%	5%	1%	3%	-13%
CCCCCCn1c(/C=C/c2ccccc2)nc2ccccc21	4%	nt	nt	nt	nt	nt
O=C(Cn1cnnn1)Nc1ccccc1Cc1ccccc1	28µM*	24%	-1%	-5%	3%	13%
COc1ccc(Br)cc1CN(C)CC(=O)Nc1ccccc1Cl	28µM*	-16%	-1%	-1%	-10%	-5%
CC1CCCC(C)N1Cc1cn2ccccc2n1 (centres undefined)	18µM*	-17%	4%	-2%	2%	-8%
CCOC(=O)c1oc2c(O)c(O)ccc2c(=O)c1-c1nncn1-c1ccccc1	22µM*	12%	3%	1%	14%	14%
Cc1cccc(NC(=O)COc2ccccc2C(=O)Nc2ccccc2)c1	17%	nt	nt	nt	nt	nt
Cc1nc2nc(SCC(N)=O)[nH]c2cc1Br	16µM*	1%	-1%	-6%	-13%	6%
O=C(NN1C(=O)NC2(CCCCC2)C1=O)c1ccc(-c2ccc(Cl)cc2)o1	6.3µM*	1%	0%	-10%	-14%	20%
CN1C(=O)c2ccccc2N(C)C1c1cccs1 (centres undefined)	20µM*	-8%	1%	-4%	3%	-6%
COC(=O)C1C(=O)C=C(N2CCOCC2)CC1(C)C (centres undefined)	13µM*	-11%	-6%	1%	6%	-1%
Nc1ccc2oc3ccccc3c2c1	18µM*	2%	2%	-1%	?	-14%
CCOc1cc(-c2ccc3c(c2)OCO3)cc(=[O+]CC)c2c(C)oc(C)c12	-4%	nt	nt	nt	nt	nt
O=C(CSc1nccn1-c1cccc(Cl)c1)Nc1cccc2ccccc12	2%	nt	nt	nt	nt	nt
O=C(c1ccc(-n2cncn2)c([N+](=O)[O-])c1)N1CCN(S(=O)(=O)c2c(F)cccc2F)CC1	2%	25%	-4%	-2%	5%	6%
COc1cc2nc(CC(O)c3nc4cc(OC)c(OC)cc4[nH]3)[nH]c2cc1OC (centres undefined)	-11%	nt	nt	nt	nt	nt
Cc1cc(Nc2ccc3c(c2)OCCO3)c2cccc(C)c2n1	32µM*	-5%	-2%	0%	-7%	-12%
CSc1ccc(CCNC(=O)Cn2ncn3c(cc4ccccc43)c2=O)cc1	20µM*	nt	nt	nt	nt	nt
Cc1cc(NC(=O)c2cc(-c3ccccn3)nc3ccccc23)no1	-7%	0%[15.4 µM]	2%	1%	-5%	-18%
CCOC(=O)C1(C)NC(c2ccccc2F)C2C(=O)N(CC)C(=O)C21 (centres undefined)	28µM*	?	0%	3%	9%	17%
CCOC(=O)c1[nH]c2ccc(OC)cc2c1NC(=O)C(C)N1CCSCC1 (centres undefined)	nt	-5%	-3%	-6%	-1%	nt
